# HP1b binding inh: HP1-beta chromodomain-methylated histone interaction inhibition; AID 540317; Potency, µM (series often up to 114 µM), hits mostly inhibitors; hit rate 0.56% among 390,000; P83916; AlphaScreen HP1-beta / biotin-H3K9me3 peptide binding; also: nearly all actives have a fitted effect of over 70% in size
# Target sequence (P83916 whole entry, looked up): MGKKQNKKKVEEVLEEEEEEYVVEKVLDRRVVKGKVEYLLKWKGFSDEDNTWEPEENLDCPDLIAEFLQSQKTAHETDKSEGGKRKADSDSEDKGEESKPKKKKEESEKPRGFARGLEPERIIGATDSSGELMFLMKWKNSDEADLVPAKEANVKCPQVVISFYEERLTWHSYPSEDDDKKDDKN
#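 AlphaScreen: HP1-beta (50 nM) preformed 30 min with biotin-H3(1-18)K9me3 peptide (50 nM) in PBS pH 7.4, 0.01% Tween-20. Compound added for 30 min at RT, then streptavidin donor/nickel chelate acceptor beads (10 ug/mL) for 30 min.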
# G9a block: blocks human histone lysine methyltransferase G9a; Potency, µM (doses to about 102 µM), most hits filed as inhibitors; G9a H3K9 monomethylation, AlphaScreen, 2 h; Q96KQ7; hit rate 8.8% among 350,000; also: nearly all actives have a fitted effect of over 75% in size
# Target sequence (Q96KQ7 913-1193 limits assumed): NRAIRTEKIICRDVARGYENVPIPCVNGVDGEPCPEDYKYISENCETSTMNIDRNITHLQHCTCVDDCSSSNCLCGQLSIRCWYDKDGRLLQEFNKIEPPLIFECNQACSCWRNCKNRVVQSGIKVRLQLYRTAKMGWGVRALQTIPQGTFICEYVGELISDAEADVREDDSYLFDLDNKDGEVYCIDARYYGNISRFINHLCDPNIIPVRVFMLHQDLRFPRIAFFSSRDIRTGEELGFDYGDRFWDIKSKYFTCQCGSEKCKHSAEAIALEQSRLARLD
#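 Step 1: enzyme (final 20 nM) with compound, 15 min RT. Step 2: substrate peptide 500 nM and SAM 20 uM, 2 h RT. Step 3: anti-H3K9me1 antibody and AlphaScreen beads, 10 min, then plate read.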
# GLS inh: glutaminase GLS (human) inhibition. O94925. GLS enzymatic activity, qHTS titration. Potency, µM (top dose mostly 45.5 µM), usual class: inhibitors. hit rate 0.21% among 410,000
#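 Coupled fluorescence readout: glutamate oxidase/HRP/Amplex Red detect glutamate formed by hKGA from L-glutamine (1 mM solution added). Buffer 45 mM KH2PO4 pH 8.2, 0.02% Tween-20; reads at t0 and 30 min RT.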
# JMJD2A Tudor inh: inhibitors of human JMJD2A Tudor domain; Potency, µM (top dose mostly 114 µM), actives largely listed as inhibitors; AlphaScreen JMJD2A-Tudor / H3K4me3 peptide binding; AID 504339; hit rate 4.4% among 390,000; O75164; also: nearly all actives have a fitted effect of over 50% in size
# BAZ2B inh: BAZ2B (human) inhibition. Potency, µM (series often up to 114 µM), actives largely listed as inhibitors. AlphaScreen BAZ2B-H3K14Ac peptide displacement. hit rate 4.4% among 360,000. AID 504333. Q9UIF8; also: nearly all actives have a fitted effect of over 60% in size
#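 BAZ2B (50 nM) with biotin-H3(5-23)K14Ac peptide (50 nM) in PBS pH 7.4, 0.01% Tween-20, preformed 30 min, then compound 30 min at room temperature; top concentration 110uM. AlphaScreen streptavidin donor/nickel chelate acceptor beads (10 ug/mL final), 20 min dark, signal read.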
# Hits are given with their value; - = inactive; ? = inconclusive; . = not tested or not shown; ! = repeats disagree; [ ] = remark or other dose. Shown are actives, neighbours in structure and some others; about 10% of the full set was active somewhere. Calls follow the shape of the dose curve; as a rule, active = well fitted curve in the direction sought with a large enough effect; inconclusive = small, poorly fitted or top-dose-only effect, or another doubt; inactive = no such curve, though single readings can be large; an effect the other way counts as inactive or inconclusive.
SMILES,HP1b binding inh,G9a block,GLS inh,JMJD2A Tudor inh,BAZ2B inh
CC(=O)Nc1cccc(-c2cc(C)c3cc4c(cc3n2)OCO4)c1,-,50µM,-,-,-
CCOc1ccc(NCCC(O)c2ccc(F)cc2)cc1 (centres undefined),?,-[2.33 µM],?,?,50µM
CCCC(=O)NC(c1cccs1)c1cc(Cl)c2cccnc2c1O (centres undefined),-,-,-,-,-
O=C1C=CC(=O)N1c1ccc2c(c1)Cc1cc(F)ccc1-2,-,.,-,-,.
COc1ccccc1N1CCN(CC(O)COc2ccc3c(c2)OCO3)CC1 (centres undefined),-,?,-,?,?
C=Cc1ccc(CSc2nc(-c3ccccc3C)nc3c2Cc2c(CO)cnc(C)c2O3)cc1,-,-,-,-,-
CCOC(=O)c1ccc(NC(=O)C2=C(C)Nc3nc(SCc4ccc(Cl)cc4)nn3C2c2ccc(OC)cc2)cc1 (centres undefined),-,-,-,-,-
Cc1cc(C)c2sc(N(CCCN(C)C)C(=O)c3ccc(S(=O)(=O)N4CCCc5ccccc54)cc3)nc2c1,-,45µM,-,40µM,11µM
CCN(CC)C1CCN(C(=O)c2ccc(OC3CCN(Cc4ccccn4)CC3)cc2)C1 (centres undefined),-,-,-,-,-
O=C(NCCCCc1ccccc1)c1cccc(NC(=O)C2CC2)c1,-,.,-,56µM,.
COc1ccc(C2Nc3ccccc3C(=O)N2Cc2ccccc2)cc1COc1cccc(C)c1 (centres undefined),.,.,.,-,.
O=C(O)CCc1ccc(-c2ccc(F)cc2)n1Cc1ccco1,-,-[12.7 µM],-,?,-
C=CCNC(=O)CNS(=O)(=O)c1ccc(F)cc1,-,?,-,-,-
CCOC(=O)c1cc(S(=O)(=O)Nc2ccc(OC(F)(F)F)cc2)[nH]n1,-,3.16µM,-,?,50.1µM
COc1ccc(CN2CCC(C(=O)N3CCN(c4ccccc4F)CC3)CC2)cc1OC,?,?,-,0.89µM,56µM
COc1ccccc1C1CCN(Cc2ccccc2Cl)CC1,-,-,-,-,-
CN(C)CCCN=c1cc(-c2ccccc2)oc2ccc(Cl)cc12,-,56µM,-,-,?
Cc1nc2ccc3nc(NC(=O)c4ccc5c(c4)OCCO5)sc3c2s1,-,-,-,-,-
N#CCCN/N=C(/Cc1nc2ccccc2[nH]1)c1ccc(Cl)cc1,.,?,.,.,-
CCc1cccc(C)c1NC(=O)c1cnn(-c2ccc(OC)cc2)c1C1CCN(C(=O)OC(C)(C)C)CC1,-,-,-,-,-
Cc1ccc(C(=O)Nc2nnc(S(=O)(=O)N3CCCCCC3)s2)cc1,?,7.94µM,-,25.1µM!,10µM!
COC(=O)Nc1sc2c(c1C(=O)NCc1ccco1)CCC2,-,-,-,56.2µM,?
Cc1ccc2c(c1)c1c(c(=O)n(-c3ccccc3)c(=O)n1CC(=O)N1CCCC1)n2C,-,-,-,-,-
CCN(CC)CCNC(=S)Nc1ccc2nc(N3CCN(C)CC3)cc(C)c2c1,-,45µM,-,-,-
C[C@H]1C=CC(=O)C[C@H]1c1c(F)cccc1Cl,-,.,.,-,.
SMILES,HP1b binding inh,G9a block,GLS inh,JMJD2A Tudor inh,BAZ2B inh
C/C(CC(=O)Nc1ccccc1C(F)(F)F)=N\NC(=O)c1cnccn1,-,.,-,-,.
CC(=O)Nc1ccc(S(=O)(=O)NCc2ccc(C)n2C)cc1,-,39.8µM,-,-,?
COc1ccc(Cn2c(=S)[nH]c3ccsc3c2=O)cc1,-,8.9µM,-,-,-
NC(=O)c1ccc(NC(=O)CSc2cn(CC(=O)N3CCOCC3)c3ccccc23)cc1,-,-,-,-,-
CC1CCC(NC(=O)CCCn2sc3ccccc3c2=O)CC1 (centres undefined),-,22µM,-,?,-
CN(C(=O)c1cccnc1)c1nnc(-c2ccccn2)s1,-,?,-,-,56µM
CCOC(=O)C(=O)NCc1ccc(/C=C2/N=C(C)C(C(=O)OCC)=C2O)o1,-,.,-,-,-
COCCNc1nc(NCc2cc(-c3ccc(OC)cc3)no2)c2sccc2n1,.,.,-,.,.
CCOc1ccc(/C=C2\SC(=S)N(CCC(=O)Nc3ccccc3C(=O)O)C2=O)cc1,-,35µM,-,-,?
O=C(CCCCn1c(=O)c2ccccc2n(CC(=O)Nc2cccc(F)c2)c1=O)NCc1ccccc1Cl,-,-,-,-,-
COc1ccc(Cn2c(CCC(=O)Nc3ccc(C)cc3)nc3cccnc32)cc1,-,-,-,79µM!,-
O=C(O)c1cc(N/N=C/c2cccnc2)ccc1Cl,-,.,-,-,-
COc1cccc(CSc2ccc(S(=O)(=O)N3CCOCC3)cc2C(=O)NCC2CCCO2)c1OC (centres undefined),-,39.8µM,-,-,-
CCc1ccc(OCCNc2cc(N3CCNC(C)C3)ccc2[N+](=O)[O-])cc1 (centres undefined),?,-[2.33 µM],-,40µM,35µM
COc1ccc(N2CCN(C(=O)C(=O)c3c(C)[nH]c4ccccc34)CC2)cc1,-,40µM,-,?,?
Cc1ccc(/C=C2/SC(=S)N(CC(=O)Nc3ncc(Cc4ccc(C)cc4)s3)C2=O)cc1,-,-,-,-,-
[C-]#[N+]c1cc(-c2ccncc2)c(C)[nH]c1=O,.,-,.,.,.
O=C1Cc2cc(S(=O)(=O)N3CCN(c4ccc(O)cc4)CC3)ccc2N1,.,.,-,126µM,.
c1ccc2[nH]c(SCc3cn4ccccc4n3)nc2c1,-,45µM,-,-,-
CCOc1cc(/C=N/NC(=O)CN2CCCCC2)ccc1OCc1ccc(Cl)cc1,-,-,-,?,50µM
COc1ccc(NC(=O)c2ccc(NC(=O)c3nc4nc(C)cc(C)n4n3)cc2)cc1,-,35.5µM,-,-,-
O=C(COC(=O)COc1ccccc1)Nc1ncc([N+](=O)[O-])s1,-,?,-,79µM,-
Cc1cc(N2C(=O)C3C4C=CC(C4)C3C2=O)no1 (centres undefined),-,-[12.7 µM],-,-,-
COc1ccc(C(=O)CC(=O)C(=O)Nc2ccc(C)c(Cl)c2)cc1,-,-,-,-,-
COc1cccc(CCNC(=O)c2ccc(Cn3c(SCc4ccccc4)nc4cccnc43)cc2)c1,-,?,-,-,-
Cc1[nH]c2ccccc2c1/C=N/Nc1ccccc1[N+](=O)[O-],40µM,7.9µM,?,22µM,5.6µM
COc1ccccc1NC(=O)c1ccc(NC(=O)CSc2nncn2C)cc1,-,11.2µM,-,-,-
CN(C(=O)c1ccc(Cl)c([N+](=O)[O-])c1)C1(C)CCS(=O)(=O)C1 (centres undefined),-,-[2.33 µM],-,-,-
CC(=O)Nc1ccc2c(c1)C(C)(C)C(C)N2C (centres undefined),-,18µM,-,-,?

# Compound activity as filed in PubChem.
